Hits are enriched below; roughly 4.1% of the tested compounds scored in any of these assays.
MBD2 DNA inh: inhibitors of MBD2 binding to methylated DNA, primary screen, biochemical, TR-FRET, DNA-binding domain, human; Methyl-CpG-binding domain protein 2 (Homo sapiens), Q9UBB5; MBD2 binding to methylated oligonucleotide; inhibition, % at 4.4 µM; actives 0.31% (n = 370,000); AID 686964, 2013; in the data active = inhibition above about 13%
Target sequence (Q9UBB5 whole entry, looked up, the tested form may be a part): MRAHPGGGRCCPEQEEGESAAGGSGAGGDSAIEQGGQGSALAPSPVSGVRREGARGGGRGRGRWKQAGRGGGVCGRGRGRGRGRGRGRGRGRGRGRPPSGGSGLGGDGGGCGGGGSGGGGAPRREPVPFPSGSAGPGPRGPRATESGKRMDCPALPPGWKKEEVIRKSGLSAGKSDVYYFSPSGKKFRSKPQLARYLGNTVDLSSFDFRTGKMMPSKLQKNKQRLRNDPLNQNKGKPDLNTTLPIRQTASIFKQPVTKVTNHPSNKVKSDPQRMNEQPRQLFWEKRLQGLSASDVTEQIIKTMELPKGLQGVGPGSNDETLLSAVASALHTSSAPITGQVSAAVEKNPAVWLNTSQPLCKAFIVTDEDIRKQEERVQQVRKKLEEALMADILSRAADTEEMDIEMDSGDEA
PRMT1 inh: PRMT1 methyltransferase inhibitors, primary screen, biochemical, fluorescence polarization; Protein arginine N-methyltransferase 1 (Homo sapiens), Q99873; recombinant PRMT1, activity-based probe fluorescence polarization; inhibition, % at 2.79 µM; actives 1.3% (n = 370,000);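 active = inhibition above about 21% made by adding two undisclosed values, limit read from the data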
rCAG binder: binders of r(CAG) RNA repeats, primary screen, biochemical, fluorescence; r(CAG) RNA repeat, TO-PRO-1 dye displacement fluorescence; actives 1.3% (n = 370,000); inhibition, % at 3 µM;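 active = inhibition above the plate cutoff, the mean of all test compounds on that plate plus 3 SD, cut at about 35% in these data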;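 also: 0% = DMSO alone and 100% = 100 µM mitoxantrone as full dye displacement; higher means more dye released from RNA so lower well fluorescence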
UHRF1 binding: UHRF1 methylated DNA binding inhibitors, primary screen, counter-screen for MBD2 inhibitor project, biochemical, TR-FRET, human UHRF1, single concentration | UHRF1 binding to methylated oligo | actives 0.75% (n = 370,000) | E3 ubiquitin-protein ligase UHRF1 (Homo sapiens), Q96T88 | inhibition, % at 4.4 µM | AID 687016, 2013; in the data active = inhibition above about 21%;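 also: UHRF1 SRA domain binding a hemimethylated CpG hairpin DNA probe; 0% = median of test compound wells and 100% = reference inhibitor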
ABHD5-PLIN5 inh: ABHD5-PLIN5 interaction inhibitors, primary screen, cell lysate, split luciferase complementation, luminescence; Split G. princeps luciferase complementation, 4 h; Perilipin-5 (Homo sapiens) + 1-acylglycerol-3-phosphate O-acyltransferase ABHD5 (Homo …; inhibition, % at 4 µM; AID 602281, 2012; actives 0.78% (n = 360,000);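 active = inhibition above the mean inhibition across every tested compound plus 3 SD, cut at about 22% in these data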;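 also: 0% = DMSO only wells and the 100% control is not disclosed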
LEDGF integ inh: blockers of LEDGF/p75-dependent integrase strand transfer – biochemical, TR-FRET, high throughput, primary screen. TR-FRET IN-LEDGF/p75 DNA integration, Eu/Cy5. inhibition, % at 3.7 µM. actives 0.64% (n = 370,000). AID 743269, 2014;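 active = inhibition above the screen-wide mean plus 3 SD, cut at about 13% in these data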;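 also: signal is the Cy5 over europium emission ratio at 671 and 618 nm; 0% = plate median of compound wells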
ABHD5-PLIN5 conf: ABHD5-PLIN5 interaction inhibitors, confirmation, biochemical, luminescence; actives 67% (n = 2,200); inhibition, % at 4 µM; AID 651612, 2012; shares compounds with ABHD5-PLIN5 inh; in the data active = inhibition above about 23%;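 also: 0% = DMSO vehicle wells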
HNF4 split-luc: HNF4 dimerization inhibitors, counter-screen for ABHD5-PLIN5 interaction inhibitor project, biochemical, split-luciferase complementation, luminescence; shares compounds with ABHD5-PLIN5 inh; inhibition, % at 4 µM; actives 77% (n = 2,200); AID 651674, 2012;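 active = mean inhibition across replicate wells exceeding the computed hit threshold, cut at about 13% in these data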;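 also: light from luciferase halves that rejoin when HNF4 fusion proteins dimerize; 0% = DMSO only wells and the 100% control is not given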
Active calls of the source: *; . = no result given.

SMILES	MBD2 DNA inh	PRMT1 inh	rCAG binder	UHRF1 binding	ABHD5-PLIN5 inh	LEDGF integ inh	ABHD5-PLIN5 conf	HNF4 split-luc
CCc1ccc(CNC(=O)c2nn(C)c3c2CS(=O)(=O)c2ccccc2-3)cc1	-8	-1	-3	1	-3	-6	.	.
CCOc1ccc(/C=C/[N+](=O)[O-])c2ccccc12	.	.	.	.	79*	.	103*	108*
Cc1cccnc1NC(=O)CCc1nnc2ccc(NCc3ccco3)nn12	7	13	7	6	32*	2	11	6
O=C(C=Cc1ccco1)c1ccc([N+](=O)[O-])cc1	8	23*	34	6	35*	10	47*	42*
CCOC(=O)N1CCN(S(=O)(=O)/C=C/c2ccccc2)CC1	0	1	-6	0	-7	-5	.	.
O=S1(=O)CC2c3ccc(F)cc3CN2CN1Cc1ccccc1 (configuration not stated)	1	0	3	-3	.	-1	.	.
Oc1ccccc1-c1cc(-c2ccco2)[nH]n1	5	23*	24	-1	27*	3	14	14*
COc1cc(/C=C2\COC/C(=C\c3ccc(O)c(OC)c3)C2=O)ccc1O	-12	5	11	-7	54*	6	90*	84*
CCC(CC)NC(=O)/C=C/c1ccccc1Cl	1	-3	-2	0	1	0	.	.
O=C(CN1C(=O)S/C(=C\C=C\c2ccccc2)C1=O)Nc1ccc(O)cc1	-4	2	19	3	30*	-4	12	3
CC1(C)CC(=O)N(CC(=O)N2CCN(c3cccc(Cl)c3Cl)CC2)c2ccccc2S1(=O)=O	-5	4	5	0	.	0	.	.
CC(=O)C(=Cc1ccc(-c2ccccc2)cc1)C(=O)c1ccccc1	-5	-1	3	0	95*	-3	98*	96*
COc1ccc(CCNC(=O)c2cccc(S(=O)(=O)N3CCOCC3)c2)cc1OC	-1	2	-1	9	27*	-8	4	10
Cn1cc(CN(CCCN2CCOCC2)C(=S)Nc2cccc(Cl)c2)c2ccccc21	1	0	-1	-1	25*	0	11	-1
Cc1ccc(Oc2c(C(N)=O)cc([N+](=O)[O-])cc2[N+](=O)[O-])cc1	-2	6	1	0	63*	0	95*	74*
O=C1N/C(=C/c2ccc(N3CCOCC3)o2)C(=O)N1c1ccccc1	-1	46*	7	4	80*	-5	63*	99*
Cc1cc(OC(C)C(=O)NC(Cc2c[nH]c3ccc(O)cc23)C(=O)O)c2c(C)c(C)c(=O)oc2c1 (configuration not stated)	0	-2	13	0	-7	1	.	.
Cc1nc([N+](=O)[O-])c(Br)n1CC(=O)c1ccc(Cl)cc1	10	7	9	5	27*	-2	31*	26*
COc1cc(CNc2ccc3c(c2)CCC3)cc(OC)c1O	-3	15	4	-1	39*	2	57*	89*
COc1ccc(OCC(=O)Nc2nc3c(s2)CCCC3)cc1	-1	-2	0	0	-6	1	.	.
CN1C(=S)N(c2cccnc2)C(=O)/C1=C\c1ccc(C(C)(C)C)cc1	2	-2	8	0	38*	0	65*	55*
CCOc1cc(N)c(Cl)cc1C(=O)NCC1CN(Cc2ccc(F)cc2)CCO1 (configuration not stated)	0	2	1	-1	71*	2	78*	33*
Cc1ccc(O)c(C(=O)C=Cc2ccccc2)c1	0	-2	2	-2	41*	4	88*	55*
CC(=O)Oc1c(Br)cc(N(C(C)=O)S(=O)(=O)c2ccccc2)c2ccccc12	-5	12	6	-5	45*	3	48*	14*
CCN(C(=O)C1CCN(c2ncccn2)CC1)c1ccccc1	1	-4	-1	-1	.	2	.	.
SMILES	MBD2 DNA inh	PRMT1 inh	rCAG binder	UHRF1 binding	ABHD5-PLIN5 inh	LEDGF integ inh	ABHD5-PLIN5 conf	HNF4 split-luc
Cc1nnc(C)n1N=Cc1ccc(Cl)c([N+](=O)[O-])c1	-1	0	1	1	.	-1	.	.
Cc1cc(-c2ccc(Cl)cc2Cl)c(C#N)c(=O)[nH]1	2	4	3	5	0	-5	.	.
COc1cccc(C2C(=O)c3ccccc3C2=O)c1	-1	2	3	-1	2	-3	.	.
c1ccc2c(c1)Nc1cc3ccccc3cc1S2	-1	-2	7	-2	-9	0	.	.
CN(Cc1ccco1)C(=O)CCc1nc2sc3c(c2c(=O)[nH]1)CCCC3	2	6	7	0	24*	12	26*	43*
O=C(/C=C/Sc1ccccc1)c1ccc(Cl)cc1	-6	1	2	1	38*	5	70*	47*
CC(=O)c1sc(N/N=C/c2cccc(O)c2)nc1C	-1	-3	5	-3	-7	-3	.	.
COc1cc(/C=C2/CC/C(=C/c3ccc(O)c(OC)c3)C2=O)ccc1O	-4	17	26	-4	24*	5	26*	32*
CC1CCCN(c2cccc3c2S(=O)(=O)N([C@H](C)c2ccccc2)C[C@@H](COCc2ccccc2)O3)C1 (some centres not stated)	-7	0	6	1	.	0	.	.
CCCCC1C(=O)N(c2ccccc2)N(c2ccc(O)cc2)C1=O (configuration not stated)	-1	21	9	-2	97*	-1	82*	100*
CCOc1cccc(-c2nnc3n2N=C(c2ccc(OC)cc2)CS3)c1	-2	3	2	0	.	0	.	.

Screens (PubChem)
